This passage reports activity change, negative = inhibition results from PubChem BioAssay AID1259421 (Broad Institute, 2018).

Molecules are shown by their SMILES. “And” between values parts separate entries of the source, which are not always exact repeats. Identical values can stand only once. Among all 6,400 compounds or so, about 610 (9.5%) were called active. The sample holds actives, similar compounds and a random draw of the others, so the mix is not that of the screen. No stated cut-off is given here; in the data, active means activity change below about -70%; inconclusive means no clear call, values can overlap the other calls; inactive means above that. Some structures have more than one record in an assay (separate samples or runs), and their calls can disagree.

The assay in a line: T. gondii ME49Luc in HeLa cells, luciferase assay, 72 h, no IFN-y (AID 1259421). The following applies: stronger effect = lower value, concentration not given here.
On to `CN=C(NC#N)Nc1ccc(C2=NNC(=O)CC2C)cc1` (centres undefined), for which the activity change, negative = inhibition is 27% (inactive) and 4.42% (inactive).

Take `Cn1c(COc2ccc(CC3SC(=O)NC3=O)cc2)nc2ccccc2c1=O` (centres undefined): the activity change, negative = inhibition was -40.6% (inactive).

As for `COc1ccc(CN2C(=O)C(=O)c3cc(OC(F)(F)F)ccc32)cc1`, the activity change, negative = inhibition was -31.8% (inactive).

For the compound `CC(C)(C)NC[C@@H](O)COc1nsnc1N1CCOCC1`, the activity change, negative = inhibition is 15.6% (inactive) and -4.63% (inactive).

As to `C[C@@H](Oc1cc(-c2cnn(C3CCNCC3)c2)cnc1N)c1c(Cl)ccc(F)c1Cl`, the activity change, negative = inhibition was -43.1% (inactive) and -79.1% (active).

On to `CCCCCCCCNC(C)C(O)c1ccc(SC(C)C)cc1` (centres undefined), for which the activity change, negative = inhibition was -84.8% (active) and -78% (active) and 18.5% (inactive).

As to `O=C(O)CSc1nnc(Br)n1-c1ccc(C2CC2)c2ccccc12`, the activity change, negative = inhibition was 0.38% (inactive).

In the case of `CCCCCCc1ccc(O)cc1O`, the activity change, negative = inhibition is 10.9% (inactive).

As for `CC(=O)c1cc([N+](=O)[O-])c(Sc2ccc(F)cc2F)s1`, the activity change, negative = inhibition was -85.3% (active).

For `O=c1[nH]c(=O)c2cn[nH]c2[nH]1`, the activity change, negative = inhibition was -8.15% (inactive).

For the compound `CC(=O)O[C@H]1C(=O)[C@@]2(C)[C@H]([C@H](OC(=O)c3ccccc3)[C@]3(O)C[C@H](OC(=O)[C@H](O)[C@@H](NC(=O)c4ccccc4)c4ccccc4)C(C)=C1C3(C)C)[C@]1(OC(C)=O)CO[C@@H]1C[C@@H]2O`, the activity change, negative = inhibition was -84.9% (active) and -74.8% (active).

Regarding `CNC(=O)[C@H](Cc1ccccc1)NC(=O)[C@H](CC(C)C)[C@H](CSc1cccs1)C(=O)NO`, the activity change, negative = inhibition was -1.31% (inactive) and 10.6% (inactive).

As to `COc1c(C)c2c(c(O)c1C/C=C(\C)CCC(=O)OCCN1CCOCC1)C(=O)OC2`, the activity change, negative = inhibition is -75.2% (active) and -92% (active).

Take `CC(C)C(=O)OC[C@@]1(N=[N+]=[N-])O[C@@H](n2ccc(N)nc2=O)[C@H](OC(=O)C(C)C)[C@@H]1OC(=O)C(C)C`: the activity change, negative = inhibition is 6.96% (inactive).

For `CC(=O)OCC(=O)[C@@]1(OC(C)=O)[C@@H](C)CC2C3C[C@H](F)C4=CC(=O)C=C[C@]4(C)[C@@]3(F)[C@@H](O)C[C@@]21C` (some centres undefined), the activity change, negative = inhibition was -5.04% (inactive) and -3.76% (inactive).

`CCCC[P+](CCCC)(CCCC)Cc1ccc(NC(=O)[C@H](Cc2ccc3ccccc3c2)NC(=NC2CCCCC2)NC2CCCCC2)cc1`: the activity change, negative = inhibition is 27% (inactive).

Regarding `O=C(O)c1ccc(OCCn2ccnc2)cc1`, the activity change, negative = inhibition was -29.3% (inactive).

For the compound `COc1cc2c(cc1OC)CC(=O)N(CCCN(C)C[C@@H]1Cc3cc(OC)c(OC)cc31)CC2`, the activity change, negative = inhibition is 13.9% (inactive).

`Nc1c2c(nc3ccccc13)CCCC2O` (centres undefined): the activity change, negative = inhibition was 8.95% (inactive).

`CC(=O)O.CC(=O)O.[Cl][Pt+2][Cl].[NH-]C1CCCCC1.[NH2-]`: the activity change, negative = inhibition is 1.41% (inactive).

Take `O=C(O)CCc1c(C(=O)O)[nH]c2cc(Cl)cc(Cl)c12`: the activity change, negative = inhibition was 12.5% (inactive).

On to `CCCCCCCCCCOc1cc2c(=O)c(C(=O)OCC)c[nH]c2cc1OCC`, for which the activity change, negative = inhibition was 30.1% (inactive).

In the case of `Cc1cc(C(C)Nc2ccccc2)c2nc(N3CCOCC3)cc(=O)n2c1` (centres undefined), the activity change, negative = inhibition was 14.5% (inactive).

Turning to `C#CC1(OCC(O)CN2CCN(c3ccccc3OC)CC2)CCCCC1` (centres undefined), the activity change, negative = inhibition was 9.69% (inactive).

As for `C=CC(=O)Nc1cccc(Nc2nc(Nc3ccc(OCCOC)cc3)ncc2F)c1`, the activity change, negative = inhibition was -10% (inactive).

`N#Cc1ncccn1`: the activity change, negative = inhibition is 3.94% (inactive).

Regarding `COc1cc(/C=C/C(=O)N2CCN(CC(=O)NC(C)C)CC2)cc(OC)c1OC`, the activity change, negative = inhibition is -0.924% (inactive).

With `C[C@@H](Oc1cc(-n2cnc3ccc(CN4CCN(C)CC4)cc32)sc1C(N)=O)c1ccccc1C(F)(F)F`, the activity change, negative = inhibition is -75.7% (active).

For the compound `COc1ccc(N2CCOCC2)c2sc(NC(=O)N3CCC(C)(O)CC3)nc12`, the activity change, negative = inhibition is 12.2% (inactive).

Consider `CC(=O)O[C@H]1C[C@@H](O)C(C)(C)C2C[C@@H](OC(C)=O)[C@]3(C)C(CC[C@@]4(C)[C@H](c5ccoc5)OC(=O)C5OC543)[C@]21C` (some centres undefined), for which the activity change, negative = inhibition is -2.36% (inactive).

As for `Clc1ccc(-c2nc3sccn3c2/C=N/OCc2ccc(Cl)c(Cl)c2)cc1`, the activity change, negative = inhibition is 27.7% (inactive) and 3.2% (inactive).

For the compound `CNC(=O)c1ccccc1Nc1nc(Nc2ccc3c(c2OC)CCC[C@H](N2CCN(CCO)CC2)C3)ncc1Cl`, the activity change, negative = inhibition was -74.8% (active).

Consider `Cn1cnc2nc(NCCO)nc(NCc3ccccc3)c21`, for which the activity change, negative = inhibition is -3.03% (inactive).

As to `O=P(O)(O)C(Sc1ccc(Cl)cc1)P(=O)(O)O`, the activity change, negative = inhibition is 5.32% (inactive) and -0.0921% (inactive).

As to `COc1cc(OC)c2ccc(=O)oc2c1`, the activity change, negative = inhibition was 1.05% (inactive).

With `COc1cc(SC)ccc1C(=O)N1CCC(Cc2ccccc2)CC1`, the activity change, negative = inhibition was 36.5% (inactive) and 48.1% (inactive).

Consider `FC(F)(F)c1cc(CO[C@H]2CCCN[C@H]2c2ccccc2)cc(C(F)(F)F)c1`, for which the activity change, negative = inhibition is -9.54% (inactive) and -89.9% (active).

Turning to `CC(=O)[C@@]12OC(C)(c3ccccc3)O[C@@H]1C[C@H]1[C@@H]3CCC4=CC(=O)CC[C@]4(C)[C@H]3CC[C@@]12C` (some centres undefined), the activity change, negative = inhibition was -52.9% (inactive).

Consider `CC(=O)c1ccc2c(c1)N(CCCN1CCN(CCO)CC1)c1ccccc1S2`, for which the activity change, negative = inhibition is 15.8% (inactive).

Consider `COc1cc2c(N3CCN(C(=O)Nc4ccc(OC(C)C)cc4)CC3)ncnc2cc1OCCCN1CCCCC1`, for which the activity change, negative = inhibition was 11% (inactive).

As for `COc1c(N2C[C@@H]3CCCN[C@@H]3C2)c(F)cc2c(=O)c(C(=O)O)cn(C3CC3)c12`, the activity change, negative = inhibition was -7.38% (inactive).

For the compound `N[C@@H]1CN(c2c(F)cc3c(=O)c(C(=O)O)cn([C@@H]4C[C@@H]4F)c3c2Cl)CC12CC2`, the activity change, negative = inhibition is -6.27% (inactive).

`Nc1ccc(-c2cccc3c(=O)cc(N4CCOCC4)oc23)cc1`: the activity change, negative = inhibition was 3.1% (inactive) and -4.84% (inactive).

In the case of `COc1c/c(=C2\C=c3ccccc3=N2)[nH]/c1=C\c1[nH]c(C)cc1C`, the activity change, negative = inhibition was -83.5% (active).

As for `CCCC(=O)O[C@@]1(C(=O)COC(C)=O)CC[C@H]2[C@@H]3C[C@H](F)C4=CC(=O)C=C[C@]4(C)[C@]3(F)[C@H](O)C[C@@]21C`, the activity change, negative = inhibition is 6.24% (inactive).

On to `OC1O[C@@H]2COC(c3ccccc3)O[C@H]2[C@H](O)[C@H]1O` (some centres undefined), for which the activity change, negative = inhibition is 36.7% (inactive).

As to `CN1CC[C@@H](c2c(O)cc(O)c3c(=O)cc(-c4ccccc4Cl)oc23)[C@@H]1CO`, the activity change, negative = inhibition is -78.4% (active).

For the compound `OCc1cncc(F)c1`, the activity change, negative = inhibition is 11.3% (inactive).

For the compound `O=C(O)[C@H]1CN(C/C=C/P(=O)(O)O)CCN1`, the activity change, negative = inhibition was -6.53% (inactive).

On to `CC(=O)O[C@@H]1CC[C@@]2(C)C(C[C@@H](OC(C)=O)[C@@]3(C)C4=CC(=O)O[C@@H](c5ccoc5)[C@]4(C)CCC23)C1(C)C` (some centres undefined), for which the activity change, negative = inhibition was 12.5% (inactive).

Take `CCC(=O)c1ccc(OCC(O)CN2CCN(c3ccccc3)CC2)cc1` (centres undefined): the activity change, negative = inhibition was 9.53% (inactive).

As to `CC(=O)Nc1ccccc1`, the activity change, negative = inhibition was 7.35% (inactive) and 14.6% (inactive).

With `COc1cccc2c1C(=O)c1c(O)c3c(c(O)c1C2=O)C[C@@](O)(C(=O)CO)C[C@@H]3O[C@H]1C[C@H](N)[C@@H](O)[C@H](C)O1`, the activity change, negative = inhibition is -80.9% (active).

With `O=C(O)CC/C=C\CC[C@@H]1[C@@H](N2CCCCC2)[C@@H](O)C[C@@H]1OCc1ccc(-c2ccccc2)cc1`, the activity change, negative = inhibition is -4.54% (inactive).

As to `CC(C)CC1C(=O)N2CCC[C@H]2C2(O)O[C@](NC(=O)C3C=C4c5cccc6[nH]c(Br)c(c56)C[C@H]4N(C)C3)(C(C)C)C(=O)N12` (some centres undefined), the activity change, negative = inhibition was -3.42% (inactive).

Take `COCCn1c2c([n+](Cc3cnccn3)c1C)C(=O)c1ccccc1C2=O`: the activity change, negative = inhibition was -83.1% (active) and -81.3% (active).

For `O=C(/C=C\n1cnc(-c2cc(C(F)(F)F)cc(C(F)(F)F)c2)n1)N1CC(F)(F)C1`, the activity change, negative = inhibition is -81.3% (active).

On to `CC(C)Nc1nc2cc(Cl)c(Cl)cc2n1[C@H]1O[C@@H](CO)[C@H](O)[C@@H]1O`, for which the activity change, negative = inhibition was -13.6% (inactive).

As for `COc1ccc(-c2cnc3c(-c4cccc5ncccc45)cnn3c2)cc1`, the activity change, negative = inhibition is 2.75% (inactive).

Consider `CCC1OC(=O)[C@H](C)C(=O)[C@H](C)[C@@H](OC2O[C@H](C)C[C@H](N(C)C)[C@H]2O)[C@](C)(OC)C[C@@H](C)C(=O)[C@@H](C)[C@@H]2N(CCCCn3cnc(-c4cccnc4)c3)C(=O)O[C@]12C` (some centres undefined), for which the activity change, negative = inhibition was -0.624% (inactive).

With `CC(C)N(C[C@H]1O[C@@H](n2cnc3c(N)ncnc32)[C@H](O)[C@@H]1O)C1CC(CCc2nc3ccc(C(C)(C)C)cc3[nH]2)C1` (some centres undefined), the activity change, negative = inhibition is 8.46% (inactive) and -64.1% (inactive).

For `c1ccc2c(c1)CCCc1cc(NCCN3CCOCC3)nnc1-2`, the activity change, negative = inhibition was 12.2% (inactive).

In the case of `CCn1c(=O)c(-c2ccn[nH]2)cc2c(C)nc(N)nc21`, the activity change, negative = inhibition was -57.4% (inactive).

As to `CC(C)(C)c1nc(-c2cccc(NS(=O)(=O)c3c(F)cccc3F)c2F)c(-c2ccnc(N)n2)s1`, the activity change, negative = inhibition was -88.1% (active).

For the compound `NC(Cn1ccc(=O)n(Cc2ccccc2C(=O)O)c1=O)C(=O)O` (centres undefined), the activity change, negative = inhibition was 7.15% (inactive).

On to `O=C(CC(c1ccccc1)c1ccccc1)N1CCN(C(c2ccccc2)c2ccccc2)CC1`, for which the activity change, negative = inhibition is 61.6% (inactive).

Turning to `CCC1(c2cnc[nH]2)Cc2ccccc2C1`, the activity change, negative = inhibition is 52.1% (inactive).

For the compound `C=C1/C(=C\C=C2/CCC[C@]3(C)[C@@H]([C@H](C)/C=C/C=C/C(O)(CC)CC)CC[C@@H]23)C[C@@H](O)C[C@@H]1O`, the activity change, negative = inhibition is 17.9% (inactive).

Turning to `Cc1c(C)n(Cc2ccccc2)c2ccc(C(=O)OCCN(C)C)cc12`, the activity change, negative = inhibition is 11.3% (inactive).

In the case of `CC(C)(C(=O)O)c1ccc(C(O)CCCN2CCC(C(O)(c3ccccc3)c3ccccc3)CC2)cc1` (centres undefined), the activity change, negative = inhibition was 4.73% (inactive) and 3.69% (inactive).

With `COc1cccc(/C=N/N=C/c2cccc(OC)c2)c1`, the activity change, negative = inhibition was 6.04% (inactive).

`NC(N)=NC(=O)c1nc(Cl)c(N2CCCCCC2)nc1N`: the activity change, negative = inhibition is 3.26% (inactive).

Consider `COC(=O)NC(C(=O)N[C@@H](Cc1ccccc1)C(O)CN(Cc1ccc(-c2ccccn2)cc1)NC(=O)C(NC(=O)OC)C(C)(C)C)C(C)(C)C` (some centres undefined), for which the activity change, negative = inhibition is -10.1% (inactive).

Consider `COc1c(OC)c2occc2c2oc(=O)ccc12`, for which the activity change, negative = inhibition was 9.46% (inactive).
